According to PubChem BioAssay AID720532 (National Center for Advancing Translational Sciences (NCATS), 2013):
“And” between values parts separate entries of the source, which are not always exact repeats. Identical values can stand only once. Out of some 18,000 compounds screened, about 1,200 (6.7%) were called active. Roughly 16% stayed inconclusive and do not appear here. Shown is part of a subset that was picked to be rich in actives. Unmarked numbers belong to inactive results. The call rests on the fitted dose curve; tested in HEK293 cells.

assay: qHTS for Inhibitors of binding or entry into cells for Marburg Virus; settings: Marburg virus pseudotype entry/binding inhibition, cell-based; series mostly up to 49.2 µM; activity change, negative = inhibition: at the top concentration
On the % scale 0 is the no-effect control and ±100 the full control effect; potency means the concentration at half of the fitted maximal effect.

Row | SMILES | Potency | activity change, negative = inhibition
1 | C/C=C/C1=C(C(=O)O)N2C(=O)[C@@H](NC(=O)[C@H](N)c3ccc(O)cc3)[C@H]2SC1 |  | 33.3%
2 | Cc1cnc(C)c(-c2cc(F)c3c(c2)CC(CNC(=O)c2cccc(Cn4cccn4)c2)O3)n1 (stereo not given) |  | 10.3%
3 | CC(C)(C)Nc1oc(-c2ccccc2)nc1C=Cc1ccccc1 |  | 3.65% [at 8.59 µM]
4 | C[C@@H]1CC2=CCCC2[C@]2(O1)C(=O)N(CC1CC1)c1cccc(Br)c12 (stereo not given in full) |  | 72.4% [at 8.59 µM]
5 | O=C(c1ccc(F)cc1)C1CCN(CCCCc2ccccc2)CC1 | 15.8 µM (active) | 
6 | CC(C)(Cc1c[nH]c2ccc(Cl)cc12)NCCOc1ccccc1OCC1CC1 | 11.2 µM (active) and 8.91 µM (active) | 
7 | CCCCCC(=O)N1C[C@@H](O)[C@H](n2cc(C3CC3)nn2)C[C@H]1c1ccc(OC)cc1 |  | -17.1%
8 | S=C(NCCCc1cnc[nH]1)NCCCN(Cc1ccc(Cl)c(Cl)c1)c1ccc(Br)cn1 | 20 µM (active) | 
9 | O=S1(=O)CC(O)c2cc(Br)ccc2N1Cc1cccc(F)c1 (stereo not given) |  | 25.4%
10 | COC(=O)C=C[C@H]1c2ccccc2[C@@H](OC)[C@@H]1C |  | 16.3% [at 8.59 µM] and -4.37% [at 8.59 µM]
11 | COc1ccc(C2CC(=O)Oc3ccc(C(C)(C)C)cc32)cc1 (stereo not given) |  | 4.9%
12 | CC(C)(C)OC(=O)NCCCC1=CC2=CC(=O)C(C)(OC(=O)c3ccco3)C(=O)C2=CO1 (stereo not given) |  | -1.5%
13 | Nc1nc2nc(Cl)[nH]c2c(=O)[nH]1 |  | inactive
14 | CCN(CC)CCCC(C)Nc1ccnc2cc(Cl)ccc12 (stereo not given) | 10 µM (active) and 5.01 µM (active) | 
15 | C[C@@H]1C(c2ccccc2)=Cc2[nH]c(=O)[nH]c2C[C@@H]1C(=O)N1CCCC1 |  | 7.81% [at 8.59 µM]
16 | COc1ccccc1C1CN(CCNC(=O)C2=CCCC2)Cc2ccccc2O1 (stereo not given) |  | -15.4%
17 | CC[C@H]1C[C@H](C=CCC(C(=O)OC)C(=O)OC)OP(=O)(OC)O1 (stereo not given in full) |  | 30.3%
18 | COc1ccc([C@@H](NC(=O)C(F)(F)F)C2CCCC=C2c2ccccc2)cc1OC (stereo not given in full) |  | 2.89% [at 8.59 µM]
19 | C[C@H]1CCC[C@@]2(C)CCCC[C@]12O |  | -16%
20 | CCCN(C/C=C\I)[C@@H]1CCc2cccc(O)c2C1 | 25.1 µM (active) | 
21 | Cc1c(S(=O)(=O)O)oc2c1C(=O)C(=O)c1c-2ccc2c1CCCC2(C)C |  | 1.1%
22 | CC(C)CNc1cccc2c1S(=O)(=O)N[C@H](CC(C)C)CO2 |  | 21.9%
23 | O=c1c(CN2CCOc3ccc(CN4CCC(Oc5cccnc5)CC4)cc3C2)coc2ccccc12 | 11.2 µM (active) | 
24 | COc1ccc(-c2nc3c(c4c2C[C@H](c2ccccc2)OC4)CN(C(=O)c2ccco2)CC3)c(C)c1 |  | 13.2% [at 8.59 µM]

Row | SMILES | Potency | activity change, negative = inhibition
25 | CCOC(=O)CCN1C(=O)[C@@H]2[C@H]3[C@H](O)[C@H](O)CC(=NOCC(C)C)[C@@H]3CC[C@H]2C1=O |  | -10.9% [at 8.59 µM]
26 | CCOC(=O)CN1C(=O)N[C@@H](c2ccc(Br)cc2)C(C(C)=O)=C1C |  | -0.139%
27 | C[C@H]1Cc2c(COc3ccccc3)nc3c(c2CO1)CN(C(=O)Nc1cccc(C#N)c1)CC3 |  | 2.49% [at 8.59 µM] and 20.7% [at 8.59 µM]
28 | C=C(C)C(=O)c1ccc(F)cc1 |  | 11.7%
29 | C=C[C@](C)(O)CCC1C(=C)CCC2[C@@](C)(CO)CCC[C@@]12C (stereo not given in full) |  | 1.45%
30 | CC(C)(CO)CNC(=O)c1ccc2[nH]c(O)c(N=Nc3ccc(S(N)(=O)=O)cc3)c2c1 |  | 65%
31 | C[C@H](CCC(=O)NCC(=O)O)[C@H]1CC[C@H]2[C@H]3[C@@H](C[C@@H](O)[C@]12C)[C@]1(C)CC[C@H](O)C[C@@H]1C[C@@H]3O |  | 7.66% [at 17.8 µM]
32 | COc1cccc([C@@H]2Oc3ccc(OC)cc3C(=O)[C@@H]2OC(=O)Nc2cc(OC)c(OC)c(OC)c2)c1 |  | 12.9% [at 8.59 µM]
33 | CNCC[C@H](Oc1ccc(C(F)(F)F)cc1)c1ccccc1 | 3.98 µM (active) and 8.91 µM (active) | 
34 | CC(C)NC[C@H](O)c1ccc2ccccc2c1 |  | inactive
35 | O=C1OCCN1C(=O)[C@H]1[C@H](c2ccccc2)C(c2ccc(F)cc2)=NN1c1ccccc1 |  | -2.52%
36 | COc1ccccc1-c1ccnc(-n2ncc(C(=O)NCCc3ccncc3)c2C)n1 |  | -19.5%
37 | COc1ccc([C@H]2C[C@@H](n3cc(COC(=O)c4ccccc4)nn3)[C@H](O)CN2C(=O)c2cccs2)cc1 |  | 22.8%
38 | C=CCOC(=O)C(=C)C |  | inactive
39 | C[C@@H]1[C@@H](c2ccccc2)Oc2c(Cl)cccc2S(=O)(=O)N1Cc1ccc(Cl)cc1 |  | 19.7%
40 | COc1cc2c(cc1OC)[C@@H]1O[C@](CCCCN3C(=O)c4ccccc4C3=O)(C2)Oc2c1c(=O)oc1ccc(F)cc21 |  | 2.42% [at 8.59 µM]
41 | COc1ccc([C@]23Cc4ccccc4[C@H](O2)c2c(c4ccc(OC)cc4oc2=O)O3)cc1 |  | -9.62% [at 8.59 µM]
42 | CCCCN1CC(COCc2ccccc2)OCCS1(=O)=O (stereo not given) |  | inactive
43 | C[C@H]1C/C=C/[C@@H]2[C@@H]3O[C@]3(C)[C@@H](C)[C@H]3[C@H](Cc4ccccc4)NC(=O)[C@]32OC(=O)O/C=C/[C@](C)(O)C1=O | 0.251 µM (active) | 
44 | C=C/C1=C/Cc2ccccc2[C@H](C[N+](=O)[O-])C(C(=O)OC)(C(=O)OC)C1 |  | -15.8%
45 | CCCCN1CC(CO)Oc2cccc(F)c2S1(=O)=O (stereo not given) |  | 23.1%
46 | COCOc1cc(OC)ccc1C(=O)/C=C/c1ccc([N+](=O)[O-])cc1 |  | 3.69%
47 | CC[C@H](C)[C@@H](NC(=O)O[C@@H]1C(=O)c2cc(OC)ccc2O[C@H]1c1cccc(OC)c1)C(=O)OC |  | -4.78%
48 | CC(=O)OC[C@H]1O[C@H](C#Cc2ccccc2)C=C[C@@H]1OC(C)=O |  | 21% [at 8.59 µM]

Row | SMILES | Potency | activity change, negative = inhibition
49 | COc1ccc2[nH]cc(CCNc3ncnc4ccc(-c5ccccc5CN(C)C)cc34)c2c1 | 10 µM (active) | 
50 | COC(=O)C/C=C/[C@@H](C)[C@H](NC(=O)OCC(Cl)(Cl)Cl)c1ccccc1 |  | -18.3%
51 | CC(C)=CCCC(C)=CCN1C(=O)[C@]2(O[C@H](C)CC3=CCCC32)c2c(Br)cccc21 (stereo not given in full) |  | 10.2% [at 8.59 µM]
52 | CCOC(=O)N1CCN(Cc2ccc3c(c2)CN(C(=O)c2cccc(-n4cccn4)c2)CCO3)CC1 |  | -8.81%
53 | Fc1ccc(Cl)cc1-c1nc(Nc2ccncc2)c2nccnc2n1 |  | -20.9%
54 | FCOC(C(F)(F)F)C(F)(F)F |  | 22.4%
55 | N#Cc1c(Cl)c(Cl)c(Cl)c(C#N)c1Cl | 1.12 µM (active) | 
56 | c1ccc(CN2CCN(Cc3ccc4c(c3)CN(Cc3c[nH]c5ccccc35)CCO4)CC2)nc1 | 10 µM (active) | 
57 | COc1cccc([C@H](O)Cn2cc(-c3ccc(CON=C(C)C)cc3)nn2)c1 |  | 7.92% [at 8.59 µM]
58 | COCC(=O)Nc1cc(C(=O)N2CCCC(c3ccccc3)CC2)c2c(c1)nc(-c1ccncc1)n2C (stereo not given) |  | 10.9%
59 | Cc1cc(N(C)C)nc(Cl)n1 |  | 9.23%
60 | CCCCCCCC/C=C\CCCCCCCC(=O)NCC(=O)O |  | -13%
61 | COCCN1C(=O)N[C@@H](CCc2ccccc2)[C@H](C(C)=O)[C@H]1C |  | -2.21% [at 8.59 µM]
62 | COCOCCn1cc(CN2CCS(=O)(=O)N(Cc3ccc(-c4cccc(N(C)C)c4)cc3)C(CC(C)C)C2=O)nn1 (stereo not given) |  | inactive
63 | C[C@@H]1C(c2ccc(F)cc2)=NN(c2ccc(Br)cc2)[C@H]1C(=O)N1CCOC1=O |  | -15%
64 | CC(=O)Oc1c2c(c3c(c1CC=C(C)C)O[C@@]14C(=CC5CC1C(C)(C)OC4(C/C=C(\C)C(=O)O)C5=O)C3=O)OC(C)(CCC=C(C)C)C=C2 (stereo not given in full) | 3.55 µM (active) | 
65 | Cc1cccc([C@H]2[C@@H]3C=CC[C@@H](C)[C@@H]3C(=O)N2Cc2ccccc2)c1 |  | -5.81%
66 | O=S1(=O)CC(N2CCN(CCO)CC2)CN1C1CCCC1 (stereo not given) |  | 20.9%
67 | O=c1cc(-c2ccc(O)cc2)oc2c(-c3cc(-c4cc(=O)c5c(O)cc(O)cc5o4)ccc3O)c(O)ccc12 |  | 19.1%
68 | CC(C)(C)OC(=O)NCCCCC1=CC2=CC(=O)C(C)(OC(=O)c3cccs3)C(=O)C2=CO1 (stereo not given) |  | -6.53%
69 | N#Cc1cccc(CS(=O)(=O)c2nnnn2-c2cc(C(F)(F)F)cc(C(F)(F)F)c2)c1 |  | -6.48%
70 | CC1C(=O)N(Cc2cn(Cc3ccco3)nn2)CCS(=O)(=O)N1Cc1ccc(-c2cccc(CO)c2)cc1 (stereo not given) |  | -18.8%
